# According to the supplement of paper PMC6411743:
# ± gives the standard deviation of the averaged measurements. Of roughly 6,200 targets only a part is listed; those with the largest changes were picked by preference.
# Compound: Nc1ncnc2c1ncn2[C@@H]1O[C@H](COP(=O)(O)OP(=O)(O)NP(=O)(O)O)[C@@H](O)[C@H]1O [adenylyl imidodiphosphate]
# Experiment: NP40-soluble protein abundance relative to vehicle (solubility fold change) (ratio); higher = more soluble protein in presence of AMP-PNP
# Conditions: concentration: 4mM
# Procedure, shortened: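 Jurkat crude lysate (Dounce-homogenised) was treated with eight concentrations from 0.1 to 10 mM for 10 min at room temperature, then 3 min at 37 °C. It was solubilised with 0.8% NP40 and benzonase (60 min, 4 °C) and ultracentrifuged, and the supernatant was TMT-labelled for LC-MS/MS. Intensities were vsn-normalised, and the value is the fold change against the NP40-processed vehicle per replicate, from three independent experiments.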
# Chain of UniProt Q9UG63 (Q9UG63 whole entry): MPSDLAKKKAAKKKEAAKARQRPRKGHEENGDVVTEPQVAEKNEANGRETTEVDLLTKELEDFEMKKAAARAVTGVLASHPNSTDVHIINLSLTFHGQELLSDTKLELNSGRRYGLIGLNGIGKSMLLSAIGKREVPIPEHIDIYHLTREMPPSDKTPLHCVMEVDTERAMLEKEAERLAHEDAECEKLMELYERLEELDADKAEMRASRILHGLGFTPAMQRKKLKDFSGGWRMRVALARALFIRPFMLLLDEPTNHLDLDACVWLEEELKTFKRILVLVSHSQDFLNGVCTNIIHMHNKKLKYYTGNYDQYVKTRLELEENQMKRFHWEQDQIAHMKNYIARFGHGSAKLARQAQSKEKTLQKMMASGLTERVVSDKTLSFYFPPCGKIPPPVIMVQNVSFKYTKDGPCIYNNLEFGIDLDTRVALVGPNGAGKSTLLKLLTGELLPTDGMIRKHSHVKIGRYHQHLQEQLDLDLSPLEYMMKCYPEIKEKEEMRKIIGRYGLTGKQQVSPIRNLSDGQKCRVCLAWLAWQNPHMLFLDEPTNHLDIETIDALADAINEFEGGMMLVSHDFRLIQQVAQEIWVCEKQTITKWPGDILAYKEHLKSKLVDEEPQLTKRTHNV
# Chain of UniProt Q9BTC0 (Q9BTC0 whole entry): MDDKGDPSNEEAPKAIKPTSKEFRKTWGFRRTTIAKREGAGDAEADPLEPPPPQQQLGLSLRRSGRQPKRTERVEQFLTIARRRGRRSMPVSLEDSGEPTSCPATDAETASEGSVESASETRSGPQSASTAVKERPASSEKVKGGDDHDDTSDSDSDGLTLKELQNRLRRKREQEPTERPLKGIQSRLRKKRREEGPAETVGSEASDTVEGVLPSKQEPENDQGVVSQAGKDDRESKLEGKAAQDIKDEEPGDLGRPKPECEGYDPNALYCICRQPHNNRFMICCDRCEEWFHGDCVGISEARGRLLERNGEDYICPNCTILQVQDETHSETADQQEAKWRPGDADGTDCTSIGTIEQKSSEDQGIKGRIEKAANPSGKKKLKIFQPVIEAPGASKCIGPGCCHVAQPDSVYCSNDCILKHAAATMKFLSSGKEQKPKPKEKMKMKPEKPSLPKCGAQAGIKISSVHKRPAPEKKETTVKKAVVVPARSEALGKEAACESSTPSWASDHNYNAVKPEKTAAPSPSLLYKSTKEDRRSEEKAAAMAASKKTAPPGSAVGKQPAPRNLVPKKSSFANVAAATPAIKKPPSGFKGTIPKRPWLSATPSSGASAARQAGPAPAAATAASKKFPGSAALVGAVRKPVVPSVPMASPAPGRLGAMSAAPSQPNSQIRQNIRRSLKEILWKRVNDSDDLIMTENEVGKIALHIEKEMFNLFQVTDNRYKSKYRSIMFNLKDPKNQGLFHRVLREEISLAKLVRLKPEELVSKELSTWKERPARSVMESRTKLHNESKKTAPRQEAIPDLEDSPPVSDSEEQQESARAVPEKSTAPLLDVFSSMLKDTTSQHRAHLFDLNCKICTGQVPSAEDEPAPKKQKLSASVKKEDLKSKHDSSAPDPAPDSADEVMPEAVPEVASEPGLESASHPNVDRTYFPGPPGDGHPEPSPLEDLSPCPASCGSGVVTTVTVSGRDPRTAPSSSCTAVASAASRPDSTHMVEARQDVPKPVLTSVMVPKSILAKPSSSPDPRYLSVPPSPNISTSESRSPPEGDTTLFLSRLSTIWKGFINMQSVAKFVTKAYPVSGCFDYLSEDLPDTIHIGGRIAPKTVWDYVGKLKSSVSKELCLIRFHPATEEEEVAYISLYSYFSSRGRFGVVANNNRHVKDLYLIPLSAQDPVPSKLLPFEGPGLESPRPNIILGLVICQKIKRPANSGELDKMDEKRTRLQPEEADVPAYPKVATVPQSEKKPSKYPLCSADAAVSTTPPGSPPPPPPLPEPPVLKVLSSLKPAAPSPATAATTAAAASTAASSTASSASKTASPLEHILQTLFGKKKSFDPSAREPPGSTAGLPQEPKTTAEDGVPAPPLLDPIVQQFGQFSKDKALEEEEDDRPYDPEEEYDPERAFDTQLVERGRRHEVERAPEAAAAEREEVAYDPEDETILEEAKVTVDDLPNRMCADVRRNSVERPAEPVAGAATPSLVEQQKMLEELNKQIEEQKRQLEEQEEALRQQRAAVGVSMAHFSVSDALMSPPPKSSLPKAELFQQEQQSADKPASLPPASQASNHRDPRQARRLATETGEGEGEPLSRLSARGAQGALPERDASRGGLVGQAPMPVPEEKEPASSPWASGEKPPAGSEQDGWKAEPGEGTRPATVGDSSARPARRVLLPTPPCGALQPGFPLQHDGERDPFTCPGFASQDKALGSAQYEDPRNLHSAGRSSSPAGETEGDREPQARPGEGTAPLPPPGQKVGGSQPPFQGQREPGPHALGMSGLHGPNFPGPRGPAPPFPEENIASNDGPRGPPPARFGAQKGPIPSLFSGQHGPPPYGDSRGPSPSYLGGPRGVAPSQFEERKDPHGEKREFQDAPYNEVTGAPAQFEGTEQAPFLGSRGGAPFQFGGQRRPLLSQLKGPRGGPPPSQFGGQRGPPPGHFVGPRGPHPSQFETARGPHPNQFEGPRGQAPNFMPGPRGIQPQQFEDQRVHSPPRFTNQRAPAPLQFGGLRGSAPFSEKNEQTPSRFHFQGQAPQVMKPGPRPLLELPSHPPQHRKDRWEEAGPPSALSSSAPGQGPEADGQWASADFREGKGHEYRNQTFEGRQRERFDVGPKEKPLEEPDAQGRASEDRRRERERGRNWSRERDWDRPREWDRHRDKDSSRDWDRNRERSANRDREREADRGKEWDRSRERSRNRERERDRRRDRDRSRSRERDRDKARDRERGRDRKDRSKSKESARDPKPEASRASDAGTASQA
# Chain of UniProt Q9HCE1 (Q9HCE1 whole entry): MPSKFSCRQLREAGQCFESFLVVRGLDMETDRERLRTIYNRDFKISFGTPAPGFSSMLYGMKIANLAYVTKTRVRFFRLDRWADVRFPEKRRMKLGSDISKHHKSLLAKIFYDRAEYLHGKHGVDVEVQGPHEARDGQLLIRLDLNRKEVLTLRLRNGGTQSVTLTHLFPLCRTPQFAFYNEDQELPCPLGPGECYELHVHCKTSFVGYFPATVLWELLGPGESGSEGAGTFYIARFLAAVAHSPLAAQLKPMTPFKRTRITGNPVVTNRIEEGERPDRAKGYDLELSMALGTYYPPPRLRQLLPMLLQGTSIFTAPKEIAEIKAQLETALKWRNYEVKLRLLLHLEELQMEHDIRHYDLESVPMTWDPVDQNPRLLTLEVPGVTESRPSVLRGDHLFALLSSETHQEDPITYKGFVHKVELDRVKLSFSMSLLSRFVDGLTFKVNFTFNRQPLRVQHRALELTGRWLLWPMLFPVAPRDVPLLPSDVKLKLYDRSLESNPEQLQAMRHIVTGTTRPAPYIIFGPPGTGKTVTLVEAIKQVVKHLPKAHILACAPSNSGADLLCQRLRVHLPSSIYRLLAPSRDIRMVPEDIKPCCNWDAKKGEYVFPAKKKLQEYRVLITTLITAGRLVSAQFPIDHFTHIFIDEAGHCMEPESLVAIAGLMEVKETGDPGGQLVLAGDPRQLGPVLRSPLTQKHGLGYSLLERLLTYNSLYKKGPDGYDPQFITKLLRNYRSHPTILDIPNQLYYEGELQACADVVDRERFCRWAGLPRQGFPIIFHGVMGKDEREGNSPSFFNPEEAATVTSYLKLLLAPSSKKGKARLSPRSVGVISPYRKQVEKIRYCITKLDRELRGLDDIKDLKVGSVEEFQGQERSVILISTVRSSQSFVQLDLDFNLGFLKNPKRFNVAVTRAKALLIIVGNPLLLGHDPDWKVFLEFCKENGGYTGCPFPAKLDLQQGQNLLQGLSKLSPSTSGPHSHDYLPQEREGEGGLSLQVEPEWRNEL
# Chain of UniProt Q9HA47 (Q9HA47 whole entry): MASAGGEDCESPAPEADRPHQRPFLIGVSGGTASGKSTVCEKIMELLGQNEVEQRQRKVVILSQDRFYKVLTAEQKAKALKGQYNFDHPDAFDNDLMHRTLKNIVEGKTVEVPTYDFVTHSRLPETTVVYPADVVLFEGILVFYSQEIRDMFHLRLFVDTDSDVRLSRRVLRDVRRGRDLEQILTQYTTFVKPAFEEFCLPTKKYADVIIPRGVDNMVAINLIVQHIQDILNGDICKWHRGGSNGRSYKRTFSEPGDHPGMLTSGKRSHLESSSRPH
# Chain of UniProt Q9UL63 (Q9UL63 whole entry, one chain of several): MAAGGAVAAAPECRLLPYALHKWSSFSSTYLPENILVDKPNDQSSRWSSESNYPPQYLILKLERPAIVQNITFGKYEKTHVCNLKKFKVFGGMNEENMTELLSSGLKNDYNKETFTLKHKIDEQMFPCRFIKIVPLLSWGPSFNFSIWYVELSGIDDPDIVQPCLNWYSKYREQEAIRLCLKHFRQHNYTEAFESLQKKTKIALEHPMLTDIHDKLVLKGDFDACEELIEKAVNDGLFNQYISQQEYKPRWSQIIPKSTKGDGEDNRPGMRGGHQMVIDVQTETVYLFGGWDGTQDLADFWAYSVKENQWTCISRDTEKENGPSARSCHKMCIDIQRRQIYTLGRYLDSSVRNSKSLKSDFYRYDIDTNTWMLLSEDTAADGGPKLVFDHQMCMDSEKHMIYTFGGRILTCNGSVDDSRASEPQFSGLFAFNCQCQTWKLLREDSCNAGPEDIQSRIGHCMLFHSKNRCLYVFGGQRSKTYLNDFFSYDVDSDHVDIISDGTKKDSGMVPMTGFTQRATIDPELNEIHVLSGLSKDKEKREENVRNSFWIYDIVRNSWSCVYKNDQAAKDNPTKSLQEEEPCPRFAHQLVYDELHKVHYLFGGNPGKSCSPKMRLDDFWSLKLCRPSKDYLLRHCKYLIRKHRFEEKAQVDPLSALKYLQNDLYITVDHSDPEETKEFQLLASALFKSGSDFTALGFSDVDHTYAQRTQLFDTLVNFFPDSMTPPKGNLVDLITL
# Chain of UniProt Q9NZ45 (Q9NZ45 whole entry): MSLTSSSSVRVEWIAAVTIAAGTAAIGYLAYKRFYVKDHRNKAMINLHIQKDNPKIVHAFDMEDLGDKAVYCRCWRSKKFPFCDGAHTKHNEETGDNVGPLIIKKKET
row,Target,NP40-soluble protein abundance
1,NSMCE4A (UniProt Q9NXX6),0.967 ± 0.056
2,UniProt Q9NXR1|Q9NXR1-2|X5DR54,1.01 ± 0.025
3,SORT1 (UniProt Q99523),0.995 ± 0.063
4,MOV10 (UniProt Q9HCE1),0.932 ± 0.09
5,C9orf78 (UniProt Q9NZ63),0.982 ± 0.055
6,UniProt Q9Y520|Q9Y520-5|Q9Y520-7|E7EPN9|Q9Y520-4,1.2 ± 0.05
7,UniProt Q9Y5Y5|Q9Y5Y5-2,0.9611 ± 0.0026
8,UBAC1 (UniProt Q9BSL1),0.998 ± 0.028
9,UniProt Q9UG63|Q9UG63-2,1.41 ± 0.054
10,ZNF48 (UniProt Q96MX3),1.05 ± 0.033
11,UniProt Q9UL63|C9J7E8|Q9UL63-2,0.994 ± 0.041
12,DIDO1 (UniProt Q9BTC0),1.23 ± 0.043
13,UniProt Q9Y2A7|Q9Y2A7-2,0.9706 ± 0.0091
14,RBM27 (UniProt Q9P2N5),1.13 ± 0.05
15,UniProt Q9UM21,0.981 ± 0.023
16,UCK1 (UniProt Q9HA47),1.01 ± 0.011
17,UniProt Q9Y462|Q9Y462-3,1.012 ± 0.0034
18,UniProt Q96P48|Q96P48-3,0.983 ± 0.07
19,UniProt Q9UPT9|Q9UPT9-2,0.96 ± 0.025

row,Target,NP40-soluble protein abundance
1,ISCU (UniProt Q9H1K1),0.987 ± 0.043
2,TPX2 (UniProt Q9ULW0),1.23 ± 0.066
3,UniProt Q9GZY4,1.01 ± 0.022
4,CISD1 (UniProt Q9NZ45),1 ± 0.04
5,CBX8 (UniProt Q9HC52),1.13 ± 0.018
6,PNKP (UniProt Q96T60),1.1 ± 0.071
7,REXO4 (UniProt Q9GZR2),1.1 ± 0.038
8,UniProt Q9UKT4|Q9UKT4-2,1.03 ± 0.072
9,CHST12 (UniProt Q9NRB3),0.9935 ± 0.0064
10,UniProt Q9NYF8|Q9NYF8-2|Q9NYF8-3|E9PK91,1.19 ± 0.033
11,UniProt Q9NPB8|H0Y565,1.02 ± 0.015
12,HECA (UniProt Q9UBI9),1.02 ± 0.049
13,UniProt Q9P2R7|Q9P2R7-2,0.938 ± 0.011
14,UniProt Q9BPZ3|D6R9Y1,0.945 ± 0.028
15,UniProt Q9NXK8|Q9NXK8-2,0.9901 ± 0.0047
16,UniProt Q9H668,0.985 ± 0.027
17,UniProt Q9P1W8|Q9P1W8-2,1.02 ± 0.018
18,NOB1 (UniProt Q9ULX3),0.984 ± 0.042

# Same assay, conditions: concentration: 6mM
row,Target,NP40-soluble protein abundance
1,NSMCE4A (UniProt Q9NXX6),0.933 ± 0.017
2,UniProt Q9NXR1|Q9NXR1-2|X5DR54,0.978 ± 0.019
3,SORT1 (UniProt Q99523),1.03 ± 0.055
4,MOV10 (UniProt Q9HCE1),0.938 ± 0.032
5,C9orf78 (UniProt Q9NZ63),0.971 ± 0.036
6,UniProt Q9Y520|Q9Y520-5|Q9Y520-7|E7EPN9|Q9Y520-4,1.25 ± 0.12
7,UniProt Q9Y5Y5|Q9Y5Y5-2,1.04 ± 0.024
8,UBAC1 (UniProt Q9BSL1),0.955 ± 0.015
9,UniProt Q9UG63|Q9UG63-2,1.82 ± 0.11
10,ZNF48 (UniProt Q96MX3),1.06 ± 0.028
11,UniProt Q9UL63|C9J7E8|Q9UL63-2,0.937 ± 0.085
12,DIDO1 (UniProt Q9BTC0),1.28 ± 0.12
13,UniProt Q9Y2A7|Q9Y2A7-2,1 ± 0.019
14,RBM27 (UniProt Q9P2N5),1.24 ± 0.12
15,UniProt Q9UM21,1 ± 0.071
16,UCK1 (UniProt Q9HA47),1.02 ± 0.026
17,UniProt Q9Y462|Q9Y462-3,1.01 ± 0.036
18,UniProt Q96P48|Q96P48-3,0.903 ± 0.059
